Results from PubChem BioAssay (Tox21).
Results filed as inconclusive are left out. Activity calls are given as the source filed them. Unless noted, calls follow the shape of the dose curve; as a rule, active = well fitted curve in the direction sought with a large enough effect in the repeat runs; inconclusive = weak or mixed curves; inactive = no such curve, though single readings can be large; an effect the other way counts as inactive or inconclusive.

Assays:
[1] = A CellTox Green Cytotoxicity Assay to monitor cytotoxicity in HepG2 cells - 8 hour (AID 1224890); also: nearly all actives have a fitted effect of over 45% in size
In short: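 HepG2 cells were seeded together with the CellTox Green dye at 600 cells/well, left 5 h at 37 C/5% CO2, then given compounds in DMSO. Fluorescence from dye bound to dead-cell DNA was read repeatedly over 40 h of treatment at 37 C.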

[2] = qHTS assay to identify small molecule antagonists of the estrogen receptor alpha (ER-alpha) signaling pathway using the BG1 cell line in the presence of 0.1 nM 17-beta-estradiol - cell viability counter screen (AID 1259241); also: nearly all actives have a fitted effect of over 40% in size; also: potency is read from the fitted curve at half-maximal effect
In short: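 The cell line endogenously expresses full-length ER-alpha and carries four EREs driving luciferase. Cells are cultured 5 days hormone-free, treated 22 hr with compounds and 0.1 nM estradiol, then viability is read by fluorescence.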

[3] = qHTS assay to identify small molecule antagonists of the androgen receptor (AR) signaling pathway using the MDA cell line in the presence of 0.5 nM R1881 - cell viability counter screen (AID 1259242); also: nearly all actives have a fitted effect of over 45% in size; also: potency is read from the fitted curve at half-maximal effect
In short: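 MDA-kb2 cells (human breast carcinoma, stably carrying MMTV-luciferase reporter) were exposed to compounds with 0.5 nM R1881 (final) for 16 hr at 37C, 0% CO2; viability then read as live-cell protease fluorescence (CellTiter-Fluor, 30 min) in the same wells.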

[4] = target: Androgen receptor (Homo sapiens) (UniProt P10275); test: qHTS assay to identify small molecule antagonists of the androgen receptor (AR) signaling pathway using the MDA cell line in the presence of 0.5 nM R1881 (AID 1259243); also: nearly all actives have a fitted effect of over 50% in size; also: potency is read from the fitted curve at half-maximal effect
In short: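 MDA-kb2 human breast carcinoma cells carrying an MMTV-luciferase reporter (AR- and GR-responsive) were plated, rested 5 hr at 37C, dosed with compounds, then stimulated with 0.5 nM R1881 (final) for 16 hr; luminescence was read after ONE-Glo.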

[5] = target: Estrogen receptor (Homo sapiens) (UniProt P03372); test: qHTS assay to identify small molecule antagonists of the estrogen receptor alpha (ER-alpha) signaling pathway using the BG1 cell line in the presence of 0.1 nM 17-beta-estradiol (AID 1259244); also: nearly all actives have a fitted effect of over 50% in size; also: potency is read from the fitted curve at half-maximal effect
In short: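 VM7Luc4E2 cells (endogenous full-length ER-alpha, stable 4xERE-luciferase) were grown 5 days in phenol red-free medium with charcoal-stripped FBS, then exposed 22 h at 37C to compounds plus 0.1 nM (final) 17beta-estradiol; ONE-Glo luminescence read-out.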

[6] = qHTS assay to identify small molecule phospholipidosis (PLD) inducers (AID 1259344; active = well fitted curve in the direction sought with a large enough effect; an effect the other way counts as inactive or inconclusive)
In short: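 Quantitative HTS in HepG2: compound plus LipidTOX Red dye for 24 h, paraformaldehyde fixation with Hoechst 33342, widefield high-content imaging; amiodarone as positive and DMSO as negative control.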

[7] = qHTS assay to identify small molecule HDAC inhibitors (AID 1259364); also: top concentration of the series differs between compounds; nearly all actives have a fitted effect of over 45% in size
In short: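 Wild-type HCT-116 cells were plated overnight, exposed to compounds for 2 h at 37 °C, then given HDAC-Glo class I/II luminogenic reagent for 30 min at room temperature before luminescence was read.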

[8] = qHTS assay to identify small molecule HDAC inhibitors - cell viability counter screen (AID 1259365); also: series mostly up to about 92 µM; nearly all actives have a fitted effect of over 50% in size
In short: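 Viability readout: CellTiter-Glo luminescence. Wild-type HCT-116 cells, 2hr compound treatment following overnight attachment at 37 C.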

[9] = qHTS assay to identify small molecule agonists of the sonic hedgehog signaling (Shh) pathway - cell viability counter screen (AID 1259366); also: nearly all actives have a fitted effect of over 50% in size
In short: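 Viability measured fluorometrically (CellTiter-Fluor, 1hr, 37C) in 3T3 Gli1-Luc reporter cells after 23hr compound exposure within a 24hr incubation at 37C/5% CO2.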

[10] = qHTS assay to identify small molecule antagonists of the sonic hedgehog signaling (Shh) pathway - cell viability counter screen (AID 1259367); also: nearly all actives have a fitted effect of over 55% in size
In short: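 Seed 3T3 Gli1-Luc cells at 2,000 per well; incubate 4 hr; add compound in DMSO, then conditioned medium; incubate at 37C with 5% CO2; add CellTiter-Fluor after 23 hr; read fluorescence 1 hr later.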
% is scaled to controls: 0 for no effect and ±100 for the full control effect.

Estrogen receptor (Homo sapiens), sequence (P03372 whole entry, looked up): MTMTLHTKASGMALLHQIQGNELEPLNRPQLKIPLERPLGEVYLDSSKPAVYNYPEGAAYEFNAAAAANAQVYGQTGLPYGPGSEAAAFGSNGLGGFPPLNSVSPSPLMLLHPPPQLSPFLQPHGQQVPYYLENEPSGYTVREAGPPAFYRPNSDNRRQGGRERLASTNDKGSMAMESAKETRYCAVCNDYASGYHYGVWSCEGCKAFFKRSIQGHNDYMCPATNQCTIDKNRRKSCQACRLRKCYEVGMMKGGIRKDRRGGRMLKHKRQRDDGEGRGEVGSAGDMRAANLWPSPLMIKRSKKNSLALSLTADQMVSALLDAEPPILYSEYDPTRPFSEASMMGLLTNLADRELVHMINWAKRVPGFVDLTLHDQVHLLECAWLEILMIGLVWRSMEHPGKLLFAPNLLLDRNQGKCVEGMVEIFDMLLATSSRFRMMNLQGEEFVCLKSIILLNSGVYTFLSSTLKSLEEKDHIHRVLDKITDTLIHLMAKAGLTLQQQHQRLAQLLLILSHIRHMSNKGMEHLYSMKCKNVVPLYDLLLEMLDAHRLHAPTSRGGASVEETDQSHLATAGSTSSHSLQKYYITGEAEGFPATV
Androgen receptor (Homo sapiens), sequence (P10275 whole entry, looked up): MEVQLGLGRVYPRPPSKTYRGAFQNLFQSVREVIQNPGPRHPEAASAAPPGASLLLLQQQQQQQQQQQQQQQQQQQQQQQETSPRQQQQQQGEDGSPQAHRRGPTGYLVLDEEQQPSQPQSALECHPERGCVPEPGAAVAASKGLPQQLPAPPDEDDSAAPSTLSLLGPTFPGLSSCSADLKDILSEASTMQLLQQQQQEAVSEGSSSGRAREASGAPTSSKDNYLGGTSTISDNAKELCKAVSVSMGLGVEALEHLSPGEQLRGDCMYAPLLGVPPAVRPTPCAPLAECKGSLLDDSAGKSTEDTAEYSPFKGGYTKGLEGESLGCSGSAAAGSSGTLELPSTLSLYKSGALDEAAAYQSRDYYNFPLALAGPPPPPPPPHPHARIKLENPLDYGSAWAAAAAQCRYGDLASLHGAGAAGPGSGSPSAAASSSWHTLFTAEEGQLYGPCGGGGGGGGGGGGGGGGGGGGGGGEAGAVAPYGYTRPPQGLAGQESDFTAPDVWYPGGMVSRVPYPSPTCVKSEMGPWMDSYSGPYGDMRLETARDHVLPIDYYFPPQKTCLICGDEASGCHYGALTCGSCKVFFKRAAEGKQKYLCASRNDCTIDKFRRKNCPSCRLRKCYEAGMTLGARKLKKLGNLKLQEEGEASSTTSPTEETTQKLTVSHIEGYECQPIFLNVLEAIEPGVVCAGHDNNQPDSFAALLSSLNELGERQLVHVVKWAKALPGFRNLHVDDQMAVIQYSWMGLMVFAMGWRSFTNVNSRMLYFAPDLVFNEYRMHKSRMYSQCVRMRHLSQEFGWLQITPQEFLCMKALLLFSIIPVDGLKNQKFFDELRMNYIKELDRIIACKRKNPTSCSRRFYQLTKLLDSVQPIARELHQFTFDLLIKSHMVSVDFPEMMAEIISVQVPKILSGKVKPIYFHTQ

COc1cc2c(cc1OC)-c1cc(=Nc3c(C)cc(C)cc3C)n(C)c(=O)n1CC2
inactive: Potency [1] | Potency [2] | Potency [3] | Potency [4] | Potency [5] | outcome [6] | Potency [7] | Potency [8] | Potency [9]

CCOC(=O)/C=C/C(=O)O
inactive: Potency [1] | Potency [2] | Potency [3] | Potency [4] | Potency [5] | Potency [7] | Potency [8] | Potency [9] | Potency [10]

CCC(C(=O)OCCN(CC)CC)c1ccccc1 (centres undefined)
inactive: Potency [1] | Potency [2] | Potency [3] | Potency [4] | Potency [5] | outcome [6] | Potency [7] | Potency [8] | Potency [10]

O=C(O)Cc1ccc(-c2ccccc2)cc1
inactive: Potency [1] | Potency [2] | Potency [3] | Potency [4] | Potency [5] | outcome [6] | Potency [8] | Potency [9] | Potency [10]

CC(C)=CC=O
inactive: Potency [1] | Potency [2] | Potency [3] | Potency [4] | Potency [5] | Potency [7] | Potency [8]

O=C(O)c1c(O)c(-c2ccccc2)nc2ccccc12
inactive: Potency [1] | Potency [2] | Potency [3] | Potency [4] | Potency [5] | Potency [7] | Potency [8] | Potency [10]

CNC(=O)N(c1ccccc1)c1ccccc1
inactive: Potency [1] | Potency [2] | Potency [3] | Potency [4] | Potency [5] | Potency [7] | Potency [8] | Potency [9] | Potency [10]

CC(=O)Nc1ccc(N)cc1
inactive: Potency [1] | Potency [2] | Potency [3] | Potency [4] | Potency [5] | Potency [7] | Potency [8] | Potency [9] | Potency [10]

Cn1c(=O)c2c(ncn2CC(=O)O)n(C)c1=O
inactive: Potency [1] | Potency [2] | Potency [3] | Potency [4] | Potency [5] | Potency [7] | Potency [8] | Potency [9] | Potency [10]

CNC(=S)NC
inactive: Potency [1] | Potency [2] | Potency [3] | Potency [4] | Potency [5] | Potency [7] | Potency [8] | Potency [9]

CC(=O)OCC(=O)[C@H]1CC[C@H]2[C@@H]3CCC4=CC(=O)CC[C@]4(C)[C@H]3CC[C@]12C
inactive: Potency [1] | Potency [2] | Potency [3] | Potency [4] | Potency [5] | Potency [7] | Potency [8] | Potency [9]

OCC1CC=CCC1 (centres undefined)
inactive: Potency [1] | Potency [2] | Potency [3] | Potency [4] | Potency [5] | Potency [7] | Potency [8] | Potency [9] | Potency [10]

CC(C)(O)c1ccccc1CC[C@@H](SCC1(CC(=O)O)CC1)c1cccc(/C=C/c2ccc3ccc(Cl)cc3n2)c1
inactive: Potency [1] | Potency [2] | Potency [3] | Potency [4] | Potency [5] | outcome [6] | Potency [7] | Potency [8] | Potency [10]

CC(C)(C)CC(C)(C)c1ccc(OCCO)cc1
active: Potency [2] 54.2 µM | Potency [3] 48.3 µM | Potency [4] 6.82 µM | Potency [5] 10.8 µM
inactive: Potency [1] | outcome [6] | Potency [7] | Potency [8]

CCCCCCCCCCCC[N+](C)(C)CC(=O)[O-]
inactive: Potency [1] | Potency [2] | Potency [3] | Potency [5] | Potency [7] | Potency [8] | Potency [9] | Potency [10]

O=C(CCCN1CCC(O)(c2ccc(Br)cc2)CC1)c1ccc(F)cc1
inactive: Potency [1] | Potency [2] | Potency [3] | Potency [5] | Potency [7] | Potency [8] | Potency [9] | Potency [10]

CCCOc1ccc(S(=O)(=O)N2CCN(CC)CC2)cc1-c1nc2c(CC)n(Cc3ccccn3)nc2c(=O)[nH]1
inactive: Potency [1] | Potency [2] | Potency [3] | Potency [5] | Potency [7] | Potency [8]

CCCCCCCCCCCCCCCCBr
inactive: cytotoxicity increase [1] -4.5% [at 15.8 µM] | activity change, negative = cytotoxicity [2] 1.42% [at 19 µM] | viability change, negative = cytotoxic [3] 2.08% [at 19 µM] | activity change, negative = inhibition [5] 3% [at 19 µM] | activity change, negative = inhibition [7] 4.52% [at 19 µM] | activity change, negative = cytotoxicity [8] 1.54% [at 19 µM] | viability change, negative = cytotoxic [9] -1.13% [at 19 µM] | viability change, negative = cytotoxic [10] -2.38% [at 19 µM]

CC(CCO)CCc1ccccc1 (centres undefined)
inactive: Potency [1] | Potency [2] | Potency [3] | Potency [5] | Potency [7] | Potency [8] | Potency [9] | Potency [10]

CCC(C)(O)CCC=C(C)C (centres undefined)
inactive: Potency [1] | Potency [2] | Potency [3] | Potency [5] | Potency [7] | Potency [8] | Potency [9] | Potency [10]

CO/N=C1\CN(c2nc3c(cc2F)c(=O)c(C(=O)O)cn3C2CC2)CC1CN (centres undefined)
inactive: Potency [1] | Potency [2] | Potency [3] | Potency [5] | outcome [6] | Potency [7] | Potency [8] | Potency [10]

CCCCC(CC)COC(=O)COc1ccc(Cl)cc1C (centres undefined)
inactive: Potency [1] | Potency [2] | Potency [3] | Potency [5] | Potency [7] | Potency [8] | Potency [9]

Cc1ccc(S)cc1
inactive: Potency [1] | Potency [2] | Potency [3] | Potency [5] | Potency [7] | Potency [8] | Potency [9] | Potency [10]

c1cc[c]([Bi]([c]2ccccc2)[c]2ccccc2)cc1
inactive: Potency [1] | Potency [2] | Potency [3] | Potency [5] | Potency [7] | Potency [8]

CCC(C)(C)C1CCC(O)CC1 (centres undefined)
inactive: Potency [1] | Potency [2] | Potency [3] | Potency [5] | Potency [7] | Potency [8] | Potency [9] | Potency [10]

Cc1ccnc2ccccc12
inactive: Potency [1] | Potency [2] | Potency [3] | Potency [5] | Potency [7] | Potency [8]
